The list is not random: actives were taken first. Their share in the collection is about 2.4%.
L3MBTL1 inh – qHTS Assay for the Inhibitors of L3MBTL1; hit rate 0.66% among 230,000; Lethal(3)malignant brain tumor-like protein 1 (Homo sapiens), Q9Y468; Potency, µM (titrated, usually from 57.1 µM), without a hit: at the highest dose activity, negative = inhibition, most hits filed as inhibitors; AID 485360, 2010; AlphaScreen L3MBTL1–H3K9me1 peptide binding; note: % is set by controls: 0 for no effect and ±100 for the full control effect; nearly all actives have a fitted effect of over 60% in size
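Read-out is AlphaScreen signal from streptavidin donor and nickel chelate acceptor beads (10 ug/mL final each) bridging L3MBTL1 (50 nM) and biotinylated K9-monomethylated H3(1-15) peptide (75 nM), after 30 min compound exposure at room temperature.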
POLH inh – qHTS for Inhibitors of Polymerase Eta; recombinant Pol eta, fluorescent DNA replication assay; Potency, µM (top dose mostly 114 µM), for the others: at the highest dose activity change, negative = inhibition, actives largely listed as inhibitors; hit rate 1.2% among 390,000; note: % is set by controls: 0 for no effect and ±100 for the full control effect
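Pol eta at 10 nM preincubated with compounds 15 min at room temperature; reaction started with fluorescent substrate (50 nM final) and read kinetically at 0 and 10 min.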
POLI inh – qHTS for Inhibitors of Polymerase Iota; hit rate 1% among 390,000; DNA polymerase iota (Homo sapiens), Q9UNA4; Pol iota fluorescent replication assay, 10 min; Potency, µM (series often up to 115 µM), for the others: at the top dose activity, negative = inhibition, most hits filed as inhibitors
Target sequence (Q9UNA4 whole entry, looked up): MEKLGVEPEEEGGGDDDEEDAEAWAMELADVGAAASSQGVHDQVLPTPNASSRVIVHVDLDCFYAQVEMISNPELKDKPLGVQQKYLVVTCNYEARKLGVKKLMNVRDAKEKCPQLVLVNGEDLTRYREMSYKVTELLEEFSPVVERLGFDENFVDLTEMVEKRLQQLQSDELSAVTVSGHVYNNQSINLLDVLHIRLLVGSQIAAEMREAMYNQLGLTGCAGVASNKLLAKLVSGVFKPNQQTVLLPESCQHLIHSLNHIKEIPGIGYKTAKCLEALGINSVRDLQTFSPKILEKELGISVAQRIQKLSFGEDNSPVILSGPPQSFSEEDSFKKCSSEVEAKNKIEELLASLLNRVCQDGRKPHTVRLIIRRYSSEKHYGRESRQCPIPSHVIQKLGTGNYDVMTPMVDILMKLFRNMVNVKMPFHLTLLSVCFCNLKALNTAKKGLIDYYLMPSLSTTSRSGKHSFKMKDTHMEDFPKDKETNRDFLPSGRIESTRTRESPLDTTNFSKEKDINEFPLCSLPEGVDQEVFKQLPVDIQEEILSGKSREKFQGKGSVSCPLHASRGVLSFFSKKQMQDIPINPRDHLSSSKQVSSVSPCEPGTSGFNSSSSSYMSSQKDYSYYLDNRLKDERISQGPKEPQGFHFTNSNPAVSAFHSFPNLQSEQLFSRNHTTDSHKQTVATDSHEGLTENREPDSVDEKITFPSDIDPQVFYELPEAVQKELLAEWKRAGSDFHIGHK
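Fluorescent replication assay read twice, at 0 min and 10 min after adding 50 nM (final) substrate. Enzyme (10 nM) and compounds were first incubated 15 min at room temperature; enzyme-free buffer wells were negative controls.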
POLK inh – qHTS for Inhibitors of Polymerase Kappa | Potency, µM (doses to about 107 µM), for the others: at the highest dose activity, negative = inhibition, usual class: inhibitors | hit rate 0.53% among 400,000 | purified Pol kappa, fluorescent DNA synthesis assay, 10 min; note: % is set by controls: 0 for no effect and ±100 for the full control effect
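Activity was followed as the change in fluorescence between reads at 0 and 10 min after starting the reaction with 50 nM substrate. Beforehand, 10 nM polymerase had been preincubated with compound for 15 min at room temperature.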
POLB inh – qHTS Assay for Inhibitors of DNA Polymerase Beta. Potency, µM (doses to about 114 µM), for the others: at the highest dose activity change, negative = inhibition, usual class: inhibitors. hit rate 1.3% among 340,000. Pol beta primer extension/strand displacement, fluorescence kinetic; note: % is set by controls: 0 for no effect and ±100 for the full control effect
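Values derive from four-parameter Hill fits of normalized kinetic data: reads at 0 and 10 min following addition of 50 nM substrate to 10 nM Pol beta preincubated 15 min with compound.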
Starred values were filed as active, the others as inactive; ? = inconclusive; . = no result given; ! = not confirmed by another sample; [ ] = another dose, or the depositor's remark. Calls come from the whole dose curve; as a rule, active = well fitted curve in the direction sought with a large enough effect; inconclusive = small, poorly fitted or top-dose-only effect, or another doubt; inactive = no such curve, though single readings can be large; an effect the other way counts as inactive or inconclusive. Potency is the fitted concentration of half-maximal effect.

SMILES	L3MBTL1 inh	POLH inh	POLI inh	POLK inh	POLB inh
COc1ccc([C@H]2C[C@@H](O)[C@H](n3cc(COC(=O)c4ccccc4)nn3)CN2C(=O)C2CCCCC2)cc1	.	-14.0%	.	.	.
CCOC(=O)c1cnc2nc(NCc3ccc(OC)c(OC)c3)[nH]n2c1=O	21.7%	20µM*	?	-2.6%	35.5µM*
Cc1oc2c(c1C(=O)Nc1ccc(OC(F)(F)F)cc1)C1=NCCN1C=N2	.	-7.3%	3.2%	9.1%	33.6%
CC(=O)Nc1ccc(S(=O)(=O)N2CCSC2c2ccco2)cc1 (configuration not stated)	3.4%	-9.3%	111.2%	-6.0%	0.6%
Cc1ccccc1C(=O)NNC(=O)c1ccc2nc[nH]c2c1	-26.4%	?	?	-15.9%	.
C=CCn1c(SCC(=O)c2ccc(O)c(O)c2)nnc1-c1ccccc1OC	-21.4%	25.1µM*	50.1µM*	?	?
Cc1ccn2c(=O)nc(SCC(=O)OCc3ccccc3)nc2c1	?	50.1µM*	44.7µM*	?	.
CC1(C)CC(=O)C(C(=O)/C=C/NCCc2ccccc2)C(=O)C1	.	-7.8%	11.2%	-4.8%	-3.7%
CC1CCN(S(=O)(=O)c2ccc3ccccc3c2)CC1	.	-4.1%	-1.0%	-12.8%	-2.7%
CN(Cc1ccccc1)c1ccc(-c2nc(-c3ccccn3)no2)cc1[N+](=O)[O-]	.	-11.6%	-4.3%	-3.1%	5.4%
Cc1c(C)c2ccc(OCC(=O)NC(Cc3c[nH]c4ccc(O)cc34)C(=O)O)c(C)c2oc1=O (configuration not stated)	.	?	-22.0%	-16.7%	-23.0%
Brc1ccc(C2=CC(c3cccs3)n3ncnc3N2)cc1 (configuration not stated)	-2.5%	?	?	-23.6%	50.1µM*
C#CCOCCOCCOCCNc1nc(N2CCN(C(=O)C(Cc3ccc(O)cc3)n3cc(C(N)CC(C)C)nn3)CC2)nc(N2CCN(C(=O)C(Cc3cc4ccccc4[nH]3)n3cc(C(N)C(C)CC)nn3)CC2)n1 (configuration not stated)	-15.3%	.	.	.	50.1µM*
Cc1ccc(C(=O)NCc2ccco2)cc1S(=O)(=O)N1CCCCC1	-11.5%	?	?	?	39.8µM*
CN1CCN(S(=O)(=O)c2cccc(C(=O)Nc3cc(C(N)=O)cc(C(N)=O)c3)c2)CC1	.	0.2%	?	-10.0%	?
C=C1C=C(C)n2ncc(C(=O)Nc3ccc(F)cc3F)c2N1	.	.	15.2%	-3.6%	.
Cc1ccc(-n2c3nc(=O)[nH]c(=O)c-3cc3cc([N+](=O)[O-])ccc32)cc1	40.9%	44.7µM*	?	-3.9%	48.6%
COc1ccc(NS(=O)(=O)c2ccc(OC)c(N(C)S(=O)(=O)c3ccc(Cl)cc3)c2)cc1	-7.6%	-19.7%	89.1µM*	-14.3%	-16.7%
Cc1ccc(Cn2cccc2/C=C2/C(=N)N3C=CSC3=NC2=O)cc1	-13.0%	70.8µM*	?	-8.1%	0.4%
COc1cc(/C=N/NC(=O)c2ccc3c(c2)OCCO3)c(Br)c(Br)c1O	.	?	?	89.1µM*	?
CC(C)(C)C(=O)Nc1ccc2nc(SCC(=O)N3CCc4ccccc43)sc2c1	.	-19.2%	107.3%	-6.8%	13.5%
O=C(CSc1nc(O)c(C/C=C/c2ccccc2)c(=O)[nH]1)Nc1cccc(F)c1	.	9.2%	?	-22.5%	?
COc1ccc(N=C2S/C(=C\c3ccco3)C(=O)N2CC(C)C)cc1	-17.9%	-10.1%	-3.2%	-2.3%	79.4µM*
CC(=O)OCC(NC(=O)C1CCCN1C(=O)OC(C)(C)C)C1OC(n2ccc(=O)[nH]c2=O)C(OC(C)=O)C1OC(C)=O (configuration not stated)	.	.	12.4%	-14.0%	.
CC(=O)N(CCC(Cc1ccccc1)c1ccco1)Cc1ccco1 (configuration not stated)	.	50.1µM*	?	?	?
SMILES	L3MBTL1 inh	POLH inh	POLI inh	POLK inh	POLB inh
COc1ccc(C(=O)Nc2cc(OC)cc3cccnc23)cc1	.	-7.8%	-23.6%	-4.7%	-0.5%
CCOc1ccc(S(=O)(=O)N2CCN(c3nc(-c4ccccc4)nc4ccccc34)CC2)cc1OCC	.	.	-6.5%	8.8%	.
S=c1[nH]nc(-c2cc(-c3ccccc3)n[nH]2)n1/N=C/c1ccc(Cl)cc1	-7.4%	?	15.8µM*	-9.5%	39.8µM*
CCc1nnc(NS(=O)(=O)c2ccc(N/C=C\C(=O)c3cccc(OC)c3)cc2)s1	-2.7%	-16.7%	50.8%	-7.4%	-1.6%
O=C1c2ccccc2C(=O)C1c1cc2ccccc2cn1	.	.	23.1%	4.9%	.
Cc1ccc(NC(=O)Cn2cnc3sc(C(=O)O)c(C)c3c2=O)cc1Cl	.	-18.7%	19.1%	1.5%	-16.8%
N#C/C(=C/c1cccn1-c1cccc(C(=O)O)c1)c1ccc(F)cc1	?	25.1µM*	25.1µM*	?	31.6µM*
COc1ccc(NC(=O)c2cnc(Nc3ccc(C)c(Cl)c3)c3ccccc23)c(OC)c1	.	-17.1%	17.6%	6.0%	?
COc1cc(/C=C2\CC/C(=C\c3cc(OC)c(OC)c(OC)c3)C2=O)cc(OC)c1OC	-2.1%	-24.0%	37.4%	1.6%	-1.7%
C#CCOCCOCCOCCNc1nc(N2CCN(C(=O)Cn3cc(CCCCN)nn3)CC2)nc(N2CCN(C(=O)Cn3cc(CCCN=C(N)N)nn3)CC2)n1	0.3%	4.2%	35.5µM*	?	.
CCCCCCCCCCCCCc1ccco1	.	.	.	-8.4%[60.1 µM]	.
O=C(O)COc1ccc(/C=C/c2ccc3cccc([N+](=O)[O-])c3n2)cc1	-8.4%	20µM*	?	?	1.1%
COc1ccc(-c2nn(-c3ccccc3)cc2C(=O)Nc2cccc(C(=O)O)c2)cc1[N+](=O)[O-]	-9.2%	-11.8%	-16.8%	-26.1%	35.5µM*
O=C(CSc1ncnc2scc(-c3ccccc3)c12)N1CCN(Cc2ccc3c(c2)OCO3)CC1	?	?	?	-18.0%	15.8µM*
Cc1ccnc(NC(=S)NC(=O)/C=C/c2ccco2)c1	.	?	?	?	-23.7%
COC(=O)CCC(=O)OC1(C)C(=O)C2=COC(c3ccc(OC)cc3)=CC2=C(Br)C1=O (configuration not stated)	.	10µM*	12.6µM*	25.1µM*	22.4µM*
CC(C)(C)C1CCc2c(sc(NC(=O)c3noc4c3CCCC4)c2C#N)C1 (configuration not stated)	.	-1.7%	5.1%	-21.6%	-1.8%
CCC(O)c1cc2c(cc1NC(=O)c1cccc(Br)c1)OCCO2 (configuration not stated)	.	-14.0%	14.3%	-20.3%	?
Nc1ccccc1Sc1ccc(C(=O)c2ccccc2C(=O)O)cc1[N+](=O)[O-]	-11.4%	?	-14.4%	-4.9%	-6.8%
Cc1ccc(C)c(NC(=O)CN(CCc2ccccc2)S(=O)(=O)c2ccccc2)c1	.	-11.1%	79.4µM*	-15.6%	18.5%
Cc1ccc(CSc2nnc(SCC(=O)N/N=C/C=C/c3ccco3)s2)cc1	?	?	?	?	22.4µM*
CN(C)c1ccc(/C=C/c2nc3ccccc3s2)cc1	-20.2%	-3.9%	89.1µM*!	?	26.5%
COc1cc(NC(=O)CN2C(=O)c3ccccc3C2=O)c(C(=O)O)cc1OC	-2.7%	-6.5%	89.1µM*	?	24.3%
Cc1ccccc1OCC(=O)NCC(c1ccc(Cl)cc1)N1CCCCC1 (configuration not stated)	.	-23.7%	50.2%	-10.7%	-0.5%
COc1ccc(OC)c(CCNC(=O)CSc2ccsc2[N+](=O)[O-])c1	-10.1%	39.8µM*	44.7µM*	?	-11.2%

Assay outcomes (PubChem)
